We go through eight compounds from PubChem BioAssay (NCI).

About 83,000 compounds went through this panel and 20% of them were active in at least one assay; those are over-represented in the sample as a whole.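 In brief: 96-well plates, 48 h treatment, single concentration, percent growth endpoint.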 A number with no mark means an inactive call. The source made the active and inactive calls. The calls were made as follows: active = growth percent below 10; inactive = the rest.

Common to all, as to test: NCI-60 one-dose screen, 48 h (100 = growth as untreated, 0 = no growth, -100 = all killed)
Common to all, as to conditions: 10 µM unless noted

The subject of assay [1] is EKVX NSCLC.
Assay [2] concerns SN12C renal.
The subject of assay [3] is UO-31 renal.
In assay [4] the test system is TK-10 renal.
The subject of assay [5] is ACHN renal.
Assay [6] relates to CAKI-1 renal.
Assay [7] has as its system A498 renal.
Assay [8] relates to CCRF-CEM leukemia.
The subject of assay [9] is MOLT-4 leukemia.
Assay [10] relates to SR leukemia.
Assay [11] deals with RPMI-8226 leukemia.
In assay [12] the test system is OVCAR-8 ovarian.
Assay [13] concerns OVCAR-5 ovarian.
Assay [14] has as its system OVCAR-4 ovarian.
The subject of assay [15] is SK-OV-3 ovarian.
In assay [16] the test system is IGROV1 ovarian.
Assay [17] concerns OVCAR-3 ovarian.
In assay [18] the test system is HS 578T breast.
Assay [19] concerns NCI/ADR-RES ovarian.
The test system of assay [20] is T-47D breast.

As to `N#Cc1nc(-c2ccccc2)oc1N1CCC(CO)C1` (stereo not given), the growth in [1] was 77.4%; in [2], 97.1%; in [3] it was 88.7%; in assay [4], 104%; in [5] it was 105%; in assay [6], 90.2%. Moreover, the growth was 76.4% in [7]; 105% in [8]; 108% in assay [9]; 110% in [10]; 103% in [11]; 103% in assay [12]. In addition, the growth in assay [13] is 93.2%; in [14], 99%; in [15], 121%; in assay [16] it was 93.1%; in assay [17], 104%; in assay [18], 96.1%. Besides, the growth in [19] was 106%; in assay [20], 83%.

`O=C(CSc1nc2sc3c(c2c(=O)n1-c1ccc(Cl)cc1)CCCC3)NNC(=O)Nc1ccc(Cl)c(C(F)(F)F)c1`: the growth in [1] was 41%; in assay [2], 32.3%; in assay [3] it was 30.4%; in assay [4] it was 38.3%; in assay [5], 13.3%; in assay [6] it was 34.6%. The growth in [7] is -15.5% (active); in assay [8], 13.5%; in assay [9], 6.67% (active); in assay [10] it was 8.77% (active); in assay [11], 0.887% (active); in assay [12] it was 27.2%. In addition, the growth in assay [13] was 49.4%; in assay [14], 16%; in [15], 74.9%; in [16], 29.7%; in [17], 4.44% (active); in [18], 69.4%. For the same compound, the growth in [20] was -34.2% (active).

`O=c1[nH]c2ccc(Cl)cc2cc1CSc1ccccc1Nc1nccc(-c2ccc(Cl)cc2)n1`: the growth in [1] was 80.5%; in [2], 87.1%; in assay [3] it was 81.2%; in assay [4], 128%; in assay [5], 95.7%; in assay [6] it was 82.5%. Also, the growth in assay [7] was 88.1%; in assay [8], 90.6%; in [9], 60.9%; in [10], 77.2%; in assay [11], 84%; in assay [12], 96.5%. The growth in assay [13] was 114%; in assay [14] it was 89%; in [15], 122%; in assay [16] it was 82.7%; in assay [17], 89.3%; in assay [18], 91.2%. The growth in [19] is 117%; in assay [20], 84.8%.

As to `COc1ccccc1C(=O)CSc1nc(Nc2ccc(S(N)(=O)=O)cc2)c2ccccc2n1`, the growth in [1] is 92.6%; in assay [2], 81.1%; in assay [3], 90.6%; in [4], 116%; in assay [5], 92.1%; in assay [6], 91.1%. Also, the growth in assay [7] was 99.8%; in assay [8], 87.3%; in assay [9], 93%; in [10], 64.3%; in assay [11], 90.8%; in [12] it was 90.5%. The growth is 90.8% in assay [13]; 86.6% in [14]; 121% in assay [15]; 95.5% in assay [16]; 107% in assay [17]; 96.9% in assay [18]. The growth in assay [20] was 89.6%.

In the case of `N#Cc1c(-c2ccc(Cl)cc2)nc(SCc2ccccc2)nc1N1CCNCC1`, the growth was 71.6% in assay [1]; 54.9% in assay [2]; 53% in [3]; 96% in assay [4]; 47.8% in assay [5]; 53.1% in assay [6]. Further, the growth in assay [7] is 79.7%; in assay [8], 45.9%; in assay [9] it was 52.7%; in assay [10], -24.8% (active); in [11] it was 23%; in assay [12], 65.6%. Besides, the growth in assay [13] is 92.1%; in [14], 85.2%; in assay [15], 113%; in assay [16] it was 46.9%; in [17], 50%; in assay [18], 91.1%. The growth in [20] was 65.6%.

`N=C1CC(=O)NN1C(=O)CSc1nc2sc3c(c2c(=O)n1-c1ccc(Cl)cc1)CCCC3`: the growth in [1] was 97.8%; in assay [2], 93.5%; in [3], 70.1%; in assay [4], 150%; in assay [5], 94%; in assay [6], 87.4%. In addition, the growth in assay [7] is 91.3%; in assay [8] it was 103%; in assay [9], 103%; in [10], 94%; in assay [11] it was 102%; in [12] it was 100%. For the same compound, the growth in [13] was 104%; in assay [14], 103%; in assay [15] it was 98.2%; in [16], 94.5%; in assay [17], 122%; in assay [18], 94.5%. For the same compound, the growth in [19] was 115%; in assay [20] it was 83.8%.

In the case of `Cc1sc2c(c1C)c(=O)nc1c(-c3nc(-c4ccc(F)cc4)no3)n[nH]n12`, the growth in assay [1] is 95.2%; in [2], 98.2%; in assay [3] it was 88.1%; in assay [4], 122%; in assay [5], 96.5%; in [6] it was 92.8%. In addition, the growth was 98.6% in assay [7]; 104% in [8]; 104% in assay [9]; 97.6% in assay [10]; 108% in assay [11]; 104% in [12]. Further, the growth in assay [13] is 103%; in assay [14] it was 112%; in [15], 101%; in assay [16], 102%; in [17], 121%; in assay [18] it was 105%. In addition, the growth in assay [19] was 109%; in assay [20], 95.5%.

Take `O=C1C2=C(C(=O)c3c(O)cccc31)C(c1ccco1)c1sc(=O)[nH]c1S2` (stereo not given): the growth in [1] is 83.4%; in assay [2] it was -73.6% (active); in assay [3], 25.1%; in assay [4] it was 146%; in [5] it was 39.6%; in assay [6] it was 70.4%. Also, the growth in assay [7] is 17.1%; in [8], 13%; in [9], 0.849% (active); in [10] it was 15.8%; in assay [11], 18.7%; in assay [12], 2.5% (active). For the same compound, the growth in assay [13] was 11.7%; in [14], 24.3%; in [16], 28.1%; in assay [18] it was -10.4% (active); in assay [19], 9.22% (active); in assay [20], 23.6%.
